Compound activity (PubChem BioAssay)
An excerpt weighted towards active compounds, which were near 0.96% of everything screened.
V-ATPase pH: alters yeast V-ATPase proton transport; S. cerevisiae, pHLuorin cytosolic pH fluorescence; response, % at 10 µM; 0.37% of 350,000 active; AID 504577; in the data active = response mostly above about 7.3%, no sharp cut-off; inactive = mostly below about 5.4%; also: actives read high
Rtt109 Vps75: blocks Candida albicans Rtt109/Vps75 acetyltransferase activity; Q5AAJ8; purified Rtt109/Vps75, ThioGlo CoA-SH fluorescence, 4 h; inhibition, % at 34.9 µM; 0.16% of 330,000 active; AID 540336;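 active = inhibition of at least 50% in every replicate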
Target sequence (Q5AAJ8 whole entry, looked up): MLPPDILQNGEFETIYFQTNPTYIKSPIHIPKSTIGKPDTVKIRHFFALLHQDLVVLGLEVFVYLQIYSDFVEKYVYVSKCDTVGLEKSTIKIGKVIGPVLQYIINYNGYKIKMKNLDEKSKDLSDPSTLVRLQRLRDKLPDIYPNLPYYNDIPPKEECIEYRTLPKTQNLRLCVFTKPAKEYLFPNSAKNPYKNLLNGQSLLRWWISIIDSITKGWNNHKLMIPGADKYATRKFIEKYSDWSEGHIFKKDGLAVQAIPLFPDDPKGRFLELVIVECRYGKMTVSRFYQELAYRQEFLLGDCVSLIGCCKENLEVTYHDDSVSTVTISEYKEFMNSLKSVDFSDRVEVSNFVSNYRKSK
HDAC3 inhib: inhibitors of human histone deacetylase 3. O15379. 0.15% of 320,000 active. AID 2718. inhibition, % at 8.3 µM. recombinant HDAC3, fluorogenic peptide/trypsin coupled, fluorescence; in the data active = inhibition above about 26%, passing the limit was not always enough
DAGLB inh: diacylglycerol lipase beta (human) inhibition | 0.059% of 340,000 active | AID 504411 | Q8NCG7 | inhibition, % at 5.17 µM | HEK293T DAGLB membrane lysate, EnzChek fluorogenic substrate; in the data active = inhibition above about 34%;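 also: 0% = enzyme with vehicle and 100% = wells lacking enzyme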
MIN6 prolif: inducers of beta-cell replication in MIN6 cells; MIN6 cells proliferation, ATPlite luminescence, 48 h; cells starved in 0.2% serum; 100% = growth in 10% serum; proliferation, % at 10 µM; 0.29% of 330,000 active; AID 2380;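 active = compounds whose signal lies at least 3.5 SD above the mean of all wells on their plate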;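 also: 0% = DMSO-treated cells in low-serum medium and 100% = 10% serum control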
Active calls of the source: *.

Results for O=C(c1nnsc1S(=O)c1ccc(Cl)cc1)N1CCOCC1 (stereo not given) ?
V-ATPase pH: -1; Rtt109 Vps75: 136*; DAGLB inh: -6; MIN6 prolif: -5

How did Cc1ccc(N=C2NC(=O)C(CC(=O)O)S2)cc1 (stereo not given) do in these assays?
V-ATPase pH: 22*; Rtt109 Vps75: -4; HDAC3 inhib: -2; DAGLB inh: -3; MIN6 prolif: -2

Results for NC(=O)COC(=O)c1ccc(Cl)c(S(=O)(=O)N2CCN(c3ccc(F)cc3)CC2)c1 ?
V-ATPase pH: -4; Rtt109 Vps75: -5; HDAC3 inhib: 0; DAGLB inh: 3; MIN6 prolif: -2

Results for Cc1cc(C(=O)Nc2sccc2C(N)=O)c(C)o1 ?
V-ATPase pH: -5; Rtt109 Vps75: -9; HDAC3 inhib: 4; DAGLB inh: -2; MIN6 prolif: 3

How did CCCCC(=O)N1CC(=O)Nc2ccc(F)cc2C1c1ccc(F)cc1 (stereo not given) do in these assays?
V-ATPase pH: 1; Rtt109 Vps75: 0; HDAC3 inhib: -4; DAGLB inh: -1; MIN6 prolif: -2

What do the screens show for `Cc1c(-c2ccccc2)nnn1-c1ccc(F)cc1F`?
V-ATPase pH: -2; Rtt109 Vps75: 14; HDAC3 inhib: 7; DAGLB inh: -8; MIN6 prolif: -2

Results for N#Cc1c(Nc2ccccc2Cl)s[nH]c1=O ?
V-ATPase pH: -1; Rtt109 Vps75: 109*; HDAC3 inhib: 4; DAGLB inh: 4; MIN6 prolif: -4

What do the screens show for `CCOc1cc(C(=O)OC(C(=O)NC(=O)NC)c2ccccc2)ccc1OCC(=O)N1CCOCC1` (stereo not given)?
V-ATPase pH: 8; Rtt109 Vps75: -2; HDAC3 inhib: 27*; DAGLB inh: -1; MIN6 prolif: -1

How did COc1ccc(C2c3sc(=O)[nH]c3SCC2C(N)=O)cc1 (stereo not given) do in these assays?
V-ATPase pH: -1; Rtt109 Vps75: inconclusive; HDAC3 inhib: 5; DAGLB inh: 1; MIN6 prolif: 0

What do the screens show for `CCOc1ccc(-c2onc(C(F)(F)F)c2-c2cscn2)c(O)c1`?
V-ATPase pH: 0; Rtt109 Vps75: 3; HDAC3 inhib: -9; DAGLB inh: -6; MIN6 prolif: -1

What do the screens show for `COC(=O)C1=C(O)CSC1=Nc1cccc(C(F)(F)F)c1`?
V-ATPase pH: -2; Rtt109 Vps75: 0; HDAC3 inhib: 16; DAGLB inh: -5; MIN6 prolif: -2

What do the screens show for `CCOC(=O)c1c(C)[nH]c(C(=O)C(C)OC(=O)c2cnc(C)cn2)c1C` (stereo not given)?
V-ATPase pH: 1; Rtt109 Vps75: -8; DAGLB inh: -2; MIN6 prolif: -2

What do the screens show for `CCC1(CC)Cc2ccccc2C(=C(C#N)C#N)N1`?
V-ATPase pH: 4; Rtt109 Vps75: -5; HDAC3 inhib: 6; DAGLB inh: -1; MIN6 prolif: -1

What do the screens show for `CC(C)(C)c1cc(CN2CCCC(O)C2)c(O)c(C(C)(C)C)c1` (stereo not given)?
V-ATPase pH: -1; Rtt109 Vps75: 10; HDAC3 inhib: 36*; DAGLB inh: -5; MIN6 prolif: -5

What do the screens show for `O=C(c1csc2c1CCCC2)n1cccn1`?
V-ATPase pH: -2; Rtt109 Vps75: 9; HDAC3 inhib: 79*; DAGLB inh: 0; MIN6 prolif: 0

What do the screens show for `Cc1ccc(S(=O)(=O)CCC(=O)c2cccc([N+](=O)[O-])c2)cc1`?
V-ATPase pH: 28*; Rtt109 Vps75: active; HDAC3 inhib: -6; DAGLB inh: 4; MIN6 prolif: -7

Results for COCCNC(=O)C(c1ccc(O)cc1)N(Cc1ccccc1)C(=O)CCC(=O)Nc1ccccn1 (stereo not given) ?
V-ATPase pH: -1; Rtt109 Vps75: 58*; HDAC3 inhib: -4; DAGLB inh: -1; MIN6 prolif: 1

How did CC1=Nn2c(nnc2-c2ccccc2F)SC1 do in these assays?
V-ATPase pH: 15*; Rtt109 Vps75: -3; HDAC3 inhib: 3; DAGLB inh: 0; MIN6 prolif: -3

What do the screens show for `CCOc1ccc(N2C(=O)CSC2c2ccncc2)cc1` (stereo not given)?
V-ATPase pH: -10; Rtt109 Vps75: 63*; HDAC3 inhib: 3; DAGLB inh: -3; MIN6 prolif: 0

Results for CCCc1cc(=O)[nH]c(SCC(=O)CSc2nc(CCC)cc(=O)[nH]2)n1 ?
V-ATPase pH: -4; Rtt109 Vps75: -16; HDAC3 inhib: 45*; DAGLB inh: -2; MIN6 prolif: -6

Results for COc1ccc(C2CC(=O)C(C=NCCO)=C(O)C2)cc1 (stereo not given) ?
V-ATPase pH: 4; Rtt109 Vps75: 54*; HDAC3 inhib: -3; DAGLB inh: -2; MIN6 prolif: -4

How did CCc1nnc(NC(=O)CN2C(=O)c3ccccc3C2=O)s1 do in these assays?
V-ATPase pH: -3; Rtt109 Vps75: 55*; HDAC3 inhib: -1; DAGLB inh: -1; MIN6 prolif: -2

How did O=C(/C=C/Nc1nccs1)C(F)(F)Cl do in these assays?
V-ATPase pH: 0; HDAC3 inhib: 54*; DAGLB inh: 2; MIN6 prolif: -1

Results for N#Cc1c(-c2ccccc2)nc(SCC(=O)N2c3ccccc3Sc3ccccc32)[nH]c1=O ?
V-ATPase pH: 1; Rtt109 Vps75: 58*; HDAC3 inhib: 4; DAGLB inh: 15; MIN6 prolif: -5

What do the screens show for `O=C(NNC(=O)c1ccc(O)cc1O)c1ccc(Cl)cc1`?
V-ATPase pH: -1; Rtt109 Vps75: 6; HDAC3 inhib: 0; DAGLB inh: 3; MIN6 prolif: 4

What do the screens show for `CCOC(=O)C1=C(C)Nc2ccccc2S1`?
V-ATPase pH: 1; Rtt109 Vps75: 51*; HDAC3 inhib: 2; DAGLB inh: -3; MIN6 prolif: -1

Results for CC(C(=O)O)n1cc(Cl)cn1 (stereo not given) ?
V-ATPase pH: -2; Rtt109 Vps75: 20; HDAC3 inhib: -6; MIN6 prolif: 2

How did O=C(/C=C/c1cccs1)Nc1ccc(Br)cn1 do in these assays?
V-ATPase pH: 2; HDAC3 inhib: 0; DAGLB inh: -3; MIN6 prolif: -3

What do the screens show for `CCC1(c2ccc(Cl)cc2)NC(=O)N(Cc2ccc(C(=O)OC)cc2)C1=O` (stereo not given)?
V-ATPase pH: 13*; Rtt109 Vps75: -5; HDAC3 inhib: 0; DAGLB inh: -3; MIN6 prolif: -1

How did COC(=O)[C@H](CC(C)C)NS(=O)(=O)N(Cc1ccccc1)[C@@H](CC(C)C)C(=O)OC do in these assays?
V-ATPase pH: -3; Rtt109 Vps75: -16; HDAC3 inhib: 31*; DAGLB inh: -9; MIN6 prolif: -4

What do the screens show for `COC(=O)c1c(-c2c(Cl)cccc2Cl)noc1NC(=O)NN1CCCCC1`?
V-ATPase pH: -2; Rtt109 Vps75: -2; HDAC3 inhib: 4; DAGLB inh: 0; MIN6 prolif: -2

What do the screens show for `COC(=O)c1ccccc1NC(=O)CSc1ccccc1`?
V-ATPase pH: 5; Rtt109 Vps75: 4; HDAC3 inhib: 1; DAGLB inh: -5; MIN6 prolif: 0
